Bead autofluor = counter-screen for toxin protease inhibitors: compound fluorescence; compound autofluorescence counterscreen, microsphere flow cytometry; stronger effect = higher value; fluorescence intensity (test concentration not listed); 360,000 tested, 3.1% active; AID 624483; in the data active = fluorescence intensity above about 16000; inconclusive = no clear call, values can overlap the other calls
BoNT F protease = inhibitors of Botulinum neurotoxin F light chain protease; AID 588497; 360,000 tested, 0.22% active; inhibition, % at 10 µM; Multiplex microsphere protease cleavage assay, flow cytometry; in the data active = inhibition above about 35%, passing the limit was not always enough; inconclusive = no clear call, values can overlap the other calls; note: plate controls were buffer without enzyme for full effect and enzyme alone for no effect
3CLpro inhibitor = SARS-CoV 3CLpro protease inhibition. recombinant SARS-CoV 3CLpro, quenched FRET peptide cleavage. inhibition, % at 6 µM. 290,000 tested, 0.14% active. AID 1706; in the data active = inhibition above about 12%
Anthrax LF prot = inhibitors of Bacillus anthracis lethal factor protease; multiplex microsphere protease cleavage assay, LF; AID 588501; 360,000 tested, 0.12% active; P15917; inhibition, % at 10 µM; note: plate controls were buffer without enzyme for full effect and enzyme alone for no effect
BoNT A protease = inhibitors of Botulinum neurotoxin A light chain protease; 360,000 tested, 0.17% active; inhibition, % at 10 µM; AID 588499; multiplex microsphere protease substrate cleavage, flow cytometry; note: plate controls were buffer without enzyme for full effect and enzyme alone for no effect
CCHF vOTU inh = CCHFV vOTU protease inhibition; inhibition, % at 11.5 µM; Pep-AMC fluorescence; 370,000 tested, 0.55% active; in the data active = inhibition above about 30%; note: 0% = vehicle wells with enzyme and 100% = no enzyme wells
* = called active by the depositor; ? = inconclusive; . = no result given. The list is not random: actives were taken first. Their share in the collection is about 3.9%. Cut-off read from the data, not from the text of the source, unless noted: active = inhibition above about 30%; inconclusive = no clear call, values can overlap the other calls; inactive = below that.

SMILES	Bead autofluor	BoNT F protease	3CLpro inhibitor	Anthrax LF prot	BoNT A protease	CCHF vOTU inh
Cc1cccc(-c2nc(CS(=O)CC(=O)NCCCSC3CCCCC3)c(C)o2)c1 (centres undefined)	20646*	-1.7	5.2	-2.6	?	20.9
CC(C)(C)c1ccc(S(=O)(=O)N2CCCC(C(=O)NCc3ccco3)C2)cc1 (centres undefined)	.	.	.	.	.	2.1
CCN(CC)c1ccc(/C=N/Nc2ccccc2)c(O)c1	22767*	-0.2	2.2	-1.5	1.7	.
COC(=O)C1CN(Cc2cn(Cc3ccc(Cl)cc3)nn2)CCS(=O)(=O)N1Cc1ccccc1 (centres undefined)	.	.	.	.	.	-7.1
CC1=NNC(=O)C1CCC(=O)N/N=C\c1ccccc1[N+](=O)[O-] (centres undefined)	22394*	0.1	2.1	-0.8	?	-1.7
CCCN(CC(=O)Nc1ccccc1OC)C(=O)c1ccc2c(c1)NC(=O)C(C)S2 (centres undefined)	3702	0.7	.	2.8	0.3	10.3
Cc1ccc(C)c(CSc2nnc(-c3cccnc3)o2)c1	24006*	-2.4	5.1	-2.8	?	1.5
COc1ccc([C@@H]2[C@H]3C(=O)N(c4cccc(C(F)(F)F)c4)C(=O)[C@H]3ON2C)cc1	21509*	3.9	-0.6	-0.8	1.9	-3.4
O=C(OCCN1CCN(C2CN(Cc3cn(Cc4ccccc4Cl)nn3)S(=O)(=O)C2)CC1)c1cc2ccccc2o1 (centres undefined)	.	.	.	.	.	-5.5
O=C(Nc1cccc(-c2nc3ccccc3[nH]2)c1)c1ccco1	25261*	-7.1	-5.0	-7.7	-4.4	2.5
CCN1CCN(c2nc3sc4c(c3c(=O)n2-c2ccc(OC)cc2)CCCCC4)CC1	16947*	-2.6	-7.3	0.4	-1.3	3.6
CCCCCc1nc(-c2nonc2N)no1	3362	-22.2	-4.1	-5.6	-2.6	-5.3
C[C@H](CO)N1C[C@H](C)[C@@H](CN(C)S(=O)(=O)c2ccc3c(c2)OCCCO3)OCc2cn(nn2)CCCC1=O	3343	-2.7	.	-3.4	-0.2	9.7
COc1cc2c(C(=O)N3CCN(C)CC3)c(C)oc2cc1Br	19992*	-0.1	-2.7	0.5	-0.2	4.0
O=C(COc1ccc(F)cc1)Nc1nnc(-c2ccncc2)s1	18059*	-8.4	1.4	-4.5	-3.2	-5.6
CCc1c(O)nc(SCC(=O)Nc2ccc(OC)cc2)n(C2CCCCC2)c1=O	24511*	-3.6	-1.4	-1.1	-2.9	-3.0
O=c1c2ccccc2sn1-c1ccc(S(=O)(=O)N2CCCCC2)cc1	6856	-5.7	-3.2	-5.5	16.7	-2.1
O=c1[nH]c2ccc(S(=O)(=O)Nc3ccccc3O)cc2[nH]1	3478	-0.8	3.7	15.4	2.3	0.0
Cn1nnc(NC(=O)C(c2ccccc2)c2ccccc2)n1	14865	5.7	-4.3	-4.1	3.2	19.9
N#C/C(=C/c1ccc(C(=O)O)cc1)C(=O)NCc1ccccc1	17589*	-8.6	-7.4	-1.8	?	-11.1
Cc1ccc(-n2c(O)c(C=Nc3ccc4c(c3)OCO4)c3ccccc3c2=O)cc1C	22790*	-3.8	-2.1	-5.2	0.7	-18.7
COC(=O)CCCCC1SCC2NC(=O)NC21O (centres undefined)	4177	79.1*	2.1	4.2	9.6	-7.1
COc1cnc(-c2ccccn2)nc1Oc1ccc(Cl)cc1	16340*	2.5	5.6	1.6	-0.2	-2.9
CCOc1cc(Cl)c(S(=O)(=O)NCCCN2CCOCC2)cc1Cl	3545	15.8	1.9	-2.4	-2.2	3.7
Cc1ccc(CCNC(=O)CCSCc2ccc(Cl)cc2)cc1	2213	-6.6	-0.5	-3.2	-0.4	-3.2
Cc1ccc2nc3c(nc2c1)-c1ccccc1C3=O	23481*	-0.4	-1.4	0.7	0.3	-1.5
N#Cc1cc2c(nc1SCC(=O)Nc1nccs1)CCCCC2	20116*	-5.4	-2.4	-7.0	-2.8	-7.2
CNc1snc(C)c1C(=O)OC(C)C(=O)NCc1ccccc1 (centres undefined)	6238	-0.5	.	-4.7	-1.5	14.2
CCOC(=O)CSc1nnc(CSc2nc3sc4c(c3c(=O)[nH]2)CCC4)n1-c1ccccc1	21953*	1.7	-6.2	1.4	0.5	5.0
